Results on 30 compounds are retold here after PubChem BioAssay AID1645838 (ICCB-Longwood Screening Facility, Harvard Medical School, 2021).

Structures are written as SMILES. “And” between values parts separate entries of the source, which are not always exact repeats. Equal entries are not always repeated. In all, about 2,000 compounds went through this assay and about 100 (5%) were called active. No stated cut-off is given here; in the data, active means z-score above about 2; inactive means the rest. The entries come from a sample that favours actives as a whole. The source holds several records for some structures; these can differ, active in one and inactive in another. Positions of bridges follow the written chain, without caps; N, C: chain ends. Non-standard residues stand in square brackets, D forms with d. Residues, ends and D or L forms follow the SMILES beside them. hArg = N=C(N)NCCCC[CH](N)C(=O)O; Mpa = O=C(O)CCS

This experiment in a line: modulators of mitochondrial supercomplex assembly, cell-based, luminescence, Hoechst nuclei count (AID 1645838).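 On all read-outs here: control cybrid cells.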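 On z-score: higher means more mitochondrial supercomplex formation.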 Particulars: Cells, luminescence/Hoechst cell count ratio, supercomplex reporter; for z-score: stronger effect = higher value; for cell count: measured here: cell number, Hoechst nuclei count.
[1] abbreviates: library stock concentration (final well concentration not given) 80 uM.
The mark [2] stands for this setting: library stock concentration (final well concentration not given) 400 uM.
Setting [3] is: library stock concentration (final well concentration not given) 2 mM.
Where [4] appears, read: library stock concentration (final well concentration not given) 10 mM.
[5] abbreviates: library stock concentration (final well concentration not given) 46 uM.
[6] abbreviates: library stock concentration (final well concentration not given) 278 uM.
Setting [7] is: library stock concentration (final well concentration not given) 1.67 mM.

For the compound `CC(Cc1cc2c(c(C(N)=O)c1)N(CCCO)CC2)NCCOc1ccccc1OCC(F)(F)F` (centres undefined), the z-score by setting is: under setting [1], -1.47 (inactive); under setting [2], -1.87 (inactive); under setting [3], -2.9 (inactive); under setting [4], -3.02 (inactive). Besides, the cell count worked out at 5980 under setting [1], 5330 under setting [2], 5440 under setting [3] and 5520 under setting [4].
Turning to `COc1ccc(Br)c(-c2nc3ccccc3c(=O)o2)c1`, the outcome (library stock 10 mM) is “inactive; censored for cell count”. Further, the z-score under setting [1] is -0.298 (inactive), the z-score under setting [2] was -0.159 (inactive) and the z-score under setting [3] was -0.345 (inactive). The cell count came to 5250 under setting [1], 5070 under setting [2] and 5030 under setting [3].
With `O=c1[nH]oc2cc(Cl)ccc12`, the z-score reads like this: under setting [5], -0.28 (inactive); under setting [6], 0.381 (inactive); under setting [7], -0.301 (inactive); under setting [4], 0.402 (inactive). Besides, the cell count by setting is: under setting [5], 6680; under setting [6], 6710; under setting [7], 6630; under setting [4], 6300.
`O=P(O)(O)OC1C(O)C(OP(=O)(O)O)C(O)C(OP(=O)(O)O)C1O` (centres undefined): the z-score was -0.332 (inactive) and the cell count came to 5290.
In the case of `CC(C)CC(NC(=O)NC(CCC(=O)O)C(=O)O)C(=O)O` (centres undefined), the z-score by setting is: under setting [5], -0.295 (inactive); under setting [6], 0.0106 (inactive); under setting [7], 0.469 (inactive); under setting [4], 0.233 (inactive). The cell count reads like this: under setting [5], 6480; under setting [6], 6530; under setting [7], 6460; under setting [4], 6410.
With `Cc1cc(C)c(/C=C2\C(=O)Nc3ccccc32)[nH]1`, the z-score is -0.647 (inactive) and the cell count amounted to 5700.
Consider `COc1cc(=C2C=c3ccccc3=N2)[nH]c1=Cc1[nH]c(C)cc1C`, for which the z-score under setting [1] is 0.065 (inactive), the z-score under setting [2] is 2.07 (active), the z-score under setting [3] was 3.14 (active) and the z-score under setting [4] is 1.08 (inactive). Besides, the cell count reads like this: under setting [1], 5750; under setting [2], 1640; under setting [3], 1600; under setting [4], 1560.
Turning to `CCCC(NC(C)C(=O)N1C(C(=O)O)C[C@H]2CCCC[C@@H]21)C(=O)OCC` (some centres undefined), the z-score is, setting by setting: under setting [1], -0.394 (inactive); under setting [2], 0.104 (inactive); under setting [3], -0.276 (inactive); under setting [4], -0.453 (inactive). Further, the cell count under setting [1] stood at 5070, the cell count under setting [2] stood at 4880, the cell count under setting [3] was 5080 and the cell count under setting [4] was 5340.
With `CCCCCCCCC#CCC#CCC#CCCCC(=O)O`, the z-score was 0.153 (inactive) and the cell count turned out to be 5310.
The matching figures for `CCCCC1C(=O)CC[C@H]2[C@@H]1CC(=O)[C@@H]2CCCCCCC(=O)O` (some centres undefined): -0.162 (inactive) and 5440.
In the same order, the values of `CC/C=C\C/C=C\C/C=C\CCCCCCCC(=O)OCC` are -0.911 (inactive) and 5260.
Turning to `NC(=O)Nc1cc(-c2cccc(F)c2)sc1C(=O)NC1CCCNC1` (centres undefined), the outcome (library stock 400 µM) was “inactive; censored for cell count”, the outcome (library stock 2 mM) is “inactive; censored for cell count” and the outcome (library stock 10 mM) was “inactive; censored for cell count”. In addition, the z-score was 0.798 (inactive) and 2.01 (active) under setting [1]; 2.61 (active) under setting [2]. The cell count is, setting by setting: under setting [1], 3580 and 3980; under setting [2], 1750.
As for `O=C(NC1CCN(CC(F)(F)F)CC1)c1ccc(-c2cccc(F)c2)nc1`, the z-score reads like this: under setting [5], -0.25 (inactive); under setting [6], 0.0438 (inactive); under setting [7], -0.291 (inactive); under setting [4], -0.236 (inactive). Besides, the cell count reads like this: under setting [5], 6960; under setting [6], 6520; under setting [7], 7210; under setting [4], 7340.
As to `NC(=O)Nc1sc(-c2ccc(F)cc2)cc1C(N)=O`, the outcome (library stock 10 mM) is “inactive; censored for cell count”. The z-score is -0.164 (inactive) under setting [5], 0.156 (inactive) under setting [6] and 1.6 (inactive) under setting [7]. Besides, the cell count was 6530 under setting [5], 6190 under setting [6] and 4790 under setting [7].
As for `Cc1ccc(NC(=O)c2ccc(CN3CCN(C)CC3)cc2)cc1Nc1nccc(-c2cccnc2)n1`, the z-score is, setting by setting: under setting [1], -0.201 (inactive); under setting [2], -0.672 (inactive); under setting [3], -0.269 (inactive); under setting [4], -0.486 (inactive). For the same compound, the cell count runs as follows: under setting [1], 4460; under setting [2], 4540; under setting [3], 4320; under setting [4], 4680.
In the case of `Cc1cn(-c2cc(NC(=O)c3ccc(C)c(Nc4nccc(-c5cccnc5)n4)c3)cc(C(F)(F)F)c2)cn1`, the z-score is -0.15 (inactive) under setting [1], -0.0425 (inactive) under setting [2], 0.192 (inactive) under setting [3] and 1.64 (inactive) under setting [4]. Further, the cell count under setting [1] stood at 5660, the cell count under setting [2] came to 5720, the cell count under setting [3] was 5660 and the cell count under setting [4] came out at 3260.
`Cc1ccc(NC(=O)c2ccc(CN3CCC(N(C)C)C3)c(C(F)(F)F)c2)cc1Nc1nccc(-c2cncnc2)n1` (centres undefined): the z-score is 0.0204 (inactive) under setting [1], 0.323 (inactive) under setting [2], 1.69 (inactive) under setting [3] and 4.49 (active) under setting [4]. The cell count under setting [1] came out at 5990, the cell count under setting [2] worked out at 5640, the cell count under setting [3] was 4410 and the cell count under setting [4] came to 2490.
Turning to `O=C(O)CCC/C=C\C[C@@H]1[C@@H](/C=C/[C@@H](O)C2CCCCC2)[C@H](O)C[C@@H]1O`, the z-score was -0.293 (inactive) and the cell count amounted to 5180.
The matching figures for `O=C1C[C@@H]2[C@@H](/C=C/[C@@H](O)COc3cccc(C(F)(F)F)c3)[C@H](O)C[C@@H]2O1`: 0.782 (inactive) and 5240.
In the case of `CNC(=O)c1ccccc1Nc1nc(Nc2ccc(N3CCOCC3)cc2OC)ncc1Cl`, the outcome runs as follows: (library stock 2 mM) “inactive; censored for cell count”; (library stock 10 mM) “inactive; censored for cell count”. Also, the z-score was -0.243 (inactive) under setting [1] and -0.00453 (inactive) under setting [2]. Besides, the cell count reads like this: under setting [1], 6320; under setting [2], 5260.
`COc1cc(N2CCC(N3CCN(C)CC3)CC2)ccc1Nc1ncc(Cl)c(Nc2ccccc2S(=O)(=O)C(C)C)n1`: for the setting “library stock 10 mM”, the outcome is “inactive; censored for cell count”. The z-score under setting [1] was 0.0842 (inactive), the z-score under setting [2] is 0.241 (inactive) and the z-score under setting [3] is 1.15 (inactive). Moreover, the cell count was determined as 4260 under setting [1], 4220 under setting [2] and 3560 under setting [3].
`COc1cc(N2CCOCC2)ccc1Nc1ncc(F)c(Nc2ccccc2NS(C)(=O)=O)n1`: the z-score under setting [1] was -0.351 (inactive), the z-score under setting [2] is -0.312 (inactive), the z-score under setting [3] was 0.0927 (inactive) and the z-score under setting [4] was 3.16 (active). Besides, the cell count runs as follows: under setting [1], 5830; under setting [2], 5470; under setting [3], 5120; under setting [4], 1690.
On to `CCC(O)/C=C/C=O` (centres undefined), for which the z-score was 0.341 (inactive) and the cell count worked out at 4950.
As to `O=C1C(=Cc2cn(-c3ccccc3)nc2-c2ccc(OCc3ccc(Cl)cc3)cc2)SC(=S)N1CCS(=O)(=O)O`, the z-score runs as follows: under setting [1], 0.0314 (inactive); under setting [2], 0.372 (inactive); under setting [3], -0.323 (inactive); under setting [4], -0.219 (inactive). In addition, the cell count came out at 5380 under setting [1], 4640 under setting [2], 5180 under setting [3] and 4960 under setting [4].
Consider `c1ccc(Nc2nc3c(s2)CCCc2[nH]ncc2-3)nc1`, for which the z-score is, setting by setting: under setting [5], -0.0827 (inactive); under setting [6], -0.00166 (inactive); under setting [7], -0.105 (inactive); under setting [4], 0.335 (inactive). The cell count is, setting by setting: under setting [5], 6250; under setting [6], 5830; under setting [7], 6080; under setting [4], 5550.
Take `CC(C)C1C(=O)NC(CCCN=C(N)N)C(=O)NCC(=O)NC(CC(=O)O)C(=O)NC(Cc2ccccc2)C(=O)N1C` (centres undefined): the z-score runs as follows: under setting [1], 0.68 (inactive); under setting [2], 0.227 (inactive); under setting [3], 0.518 (inactive); under setting [4], 5.23 (active). The cell count was determined as 5020 under setting [1], 5060 under setting [2], 4260 under setting [3] and 1780 under setting [4].
Turning to `NC(=O)C1CSSCCC(=O)NC(CCCCN=C(N)N)C(=O)NCC(=O)NC(CC(=O)O)C(=O)NC(Cc2c[nH]c3ccccc23)C(=O)N2CCCC2C(=O)N1` (centres undefined) ([Mpa][hArg]GDWPC-NH2; disulfide 1-7; configuration not given here), the z-score runs as follows: under setting [5], -0.201 (inactive); under setting [6], -0.18 (inactive); under setting [7], -0.38 (inactive); under setting [4], -0.0485 (inactive). Besides, the cell count reads like this: under setting [5], 5770; under setting [6], 5930; under setting [7], 6620; under setting [4], 5820.
On to `CCCCC[C@H](O)/C=C/[C@@H]1[C@@H](C/C=C\CCCCOC)[C@@H](O)C[C@H]1O`, for which the z-score was -0.514 (inactive) and the cell count was 5540.
The matching figures for `CCCCC[C@@H](O)[C@H]1C(=O)O[C@H](C)[C@@H](O)/C=C/C=C/C=C/C=C/C=C(\C)[C@@H](O)C[C@H](O)C[C@H](O)C[C@H](O)C[C@H](O)C[C@H](O)C[C@@H]1O`: 0.375 (inactive) and 5780.
On to `Cc1cc(-c2ccccc2)nc2cc(C(=O)Nc3cccc(O)c3)nn12`, for which the z-score runs as follows: under setting [1], 0.0171 (inactive); under setting [2], 0.0308 (inactive); under setting [3], -0.473 (inactive); under setting [4], -0.672 (inactive). The cell count by setting is: under setting [1], 5500; under setting [2], 5070; under setting [3], 5150; under setting [4], 5110.
